# High-throughput results: PubChem, The Scripps Research Institute Molecular Screening Center
# SRC2 inh: inhibits human steroid receptor coactivator 2. inhibition, % at 9 µM. actives 0.17% (n = 370,000). HEK293 GAL4-SRC2 luciferase reporter, luminescence. AID 651957. Q15596;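 active = inhibition above the mean inhibition of all tested compounds plus 3 SD, set per campaign, cut at about 52% in these data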;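 also: 0% = DMSO treated cells and 100% = cells given Gossypol at 36 µM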
# Target sequence (Q15596 whole entry, looked up, the tested form may be a part): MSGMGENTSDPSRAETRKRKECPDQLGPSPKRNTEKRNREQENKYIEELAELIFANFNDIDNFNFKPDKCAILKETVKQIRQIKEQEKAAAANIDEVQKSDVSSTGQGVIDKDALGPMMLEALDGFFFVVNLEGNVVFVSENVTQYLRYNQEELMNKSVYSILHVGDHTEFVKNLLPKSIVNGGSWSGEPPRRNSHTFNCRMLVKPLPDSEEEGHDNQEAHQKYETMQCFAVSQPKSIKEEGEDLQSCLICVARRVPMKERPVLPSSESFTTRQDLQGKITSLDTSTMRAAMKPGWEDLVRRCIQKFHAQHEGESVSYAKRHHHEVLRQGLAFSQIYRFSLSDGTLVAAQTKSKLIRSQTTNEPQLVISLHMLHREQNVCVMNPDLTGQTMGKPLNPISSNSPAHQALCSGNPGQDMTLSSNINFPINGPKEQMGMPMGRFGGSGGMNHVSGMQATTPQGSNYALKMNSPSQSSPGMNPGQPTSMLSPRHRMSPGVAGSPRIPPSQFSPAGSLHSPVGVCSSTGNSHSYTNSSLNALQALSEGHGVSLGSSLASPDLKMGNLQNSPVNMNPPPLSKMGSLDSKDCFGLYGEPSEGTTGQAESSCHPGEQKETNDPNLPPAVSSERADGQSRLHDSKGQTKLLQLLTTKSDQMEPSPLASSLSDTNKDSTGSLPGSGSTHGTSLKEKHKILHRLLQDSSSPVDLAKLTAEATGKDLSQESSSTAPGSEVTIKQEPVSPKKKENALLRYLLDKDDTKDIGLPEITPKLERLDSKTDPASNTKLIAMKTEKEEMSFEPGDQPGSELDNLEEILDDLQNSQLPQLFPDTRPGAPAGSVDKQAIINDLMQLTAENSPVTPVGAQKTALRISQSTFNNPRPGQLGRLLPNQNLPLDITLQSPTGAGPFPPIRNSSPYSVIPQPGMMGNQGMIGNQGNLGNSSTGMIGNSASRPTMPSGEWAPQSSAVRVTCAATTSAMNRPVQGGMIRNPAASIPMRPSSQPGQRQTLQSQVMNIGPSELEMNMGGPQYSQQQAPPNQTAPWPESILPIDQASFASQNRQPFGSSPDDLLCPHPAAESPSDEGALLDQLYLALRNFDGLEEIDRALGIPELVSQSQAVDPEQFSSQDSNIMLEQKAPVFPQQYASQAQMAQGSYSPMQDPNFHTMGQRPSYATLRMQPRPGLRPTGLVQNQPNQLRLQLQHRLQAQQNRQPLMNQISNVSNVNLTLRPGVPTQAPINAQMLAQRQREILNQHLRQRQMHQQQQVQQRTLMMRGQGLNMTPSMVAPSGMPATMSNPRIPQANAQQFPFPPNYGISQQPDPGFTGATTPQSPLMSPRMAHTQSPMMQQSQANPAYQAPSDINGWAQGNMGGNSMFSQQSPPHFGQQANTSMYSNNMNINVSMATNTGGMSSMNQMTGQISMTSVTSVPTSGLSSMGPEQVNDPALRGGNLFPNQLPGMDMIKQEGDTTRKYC
# NCOA1 inh: inhibits human SRC1 coactivator. Q15788. HEK293 GAL4-SRC1 luciferase reporter, luminescence. inhibition, % at 3.6 µM. actives 0.12% (n = 360,000). AID 588354;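 active = inhibition above the campaign mean plus 3 SD, with each screening campaign given its own cutoff, cut at about 60% in these data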;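 also: 0% = DMSO treated cells and 100% = gossypol at 36 µM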
# GalR3 antagonist: human GalR3 antagonism; HEK293 GalR3-CNG cAMP membrane potential fluorescence; galR3 body fused to GalR1 C-terminus; inhibition, % at 3 µM; AID 651719; actives 0.44% (n = 360,000);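 active = inhibition above the screen-wide average plus 3 SD, cut at about 13% in these data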;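 also: forskolin and galanin both at EC90 stimulate the cells; cAMP rise reported by CNG channel membrane potential dye signal; 0% = forskolin plus galanin with DMSO and 100% = forskolin alone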
# NR5A2 inv ag: suppresses constitutive activity of human LRH-1; O00482; HEK293T StAR-luciferase reporter, LRH-1 transfected, 24 h; inhibition, % at 3.6 µM; actives 0.13% (n = 360,000); AID 602396;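 active = inhibition above the mean inhibition of all tested compounds plus 3 SD, cut at about 73% in these data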;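 also: 0% = DMSO wells and 100% = reporter-only cells lacking LRH-1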
# NR2F2 inh: blocks human COUP-TFII nuclear receptor | HEK293T NGFI-A luciferase reporter, luminescence | actives 0.7% (n = 370,000) | inhibition, % at 8.6 µM | P24468;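 active = inhibition above a per-plate cutoff, mean inhibition of test wells between control levels plus 3 SD, cut at about 38% in these data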;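 also: cells cotransfected with COUP-TFII expression vector driving the NGFI-A reporter; 0% = median of COUP-TF2 test wells and 100% = reporter-only cells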
# NCOA3 inh: inhibits human SRC3 coactivator. actives 0.17% (n = 360,000). HEK293 GAL4-SRC3 luciferase reporter, luminescence. inhibition, % at 3.6 µM;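 active = inhibition above a per-campaign cutoff, the mean of all compounds plus 3 SD, cut at about 60% in these data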;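 also: 0% = DMSO-treated cells and 100% = gossypol-treated cells at 36 µM; higher means less SRC3-driven luciferase light from the GAL4 reporter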
# Active calls of the source: *; · = not tested or not shown. Hits are enriched below; roughly 1.1% of the tested compounds scored in any of these assays.
SMILES,SRC2 inh,NCOA1 inh,GalR3 antagonist,NR5A2 inv ag,NR2F2 inh,NCOA3 inh
CCn1c(Cc2cccs2)nnc1SCC(=O)Nc1ccccc1-c1ccccc1,11.8,·,·,·,3.8,·
O=C(O)C1=C[C@@H](c2ccccc2)C[C@@H](OCCCCO)O1,-11.1,-0.5,-1.2,18.3,0.5,-8.1
COc1cccc(-c2cnc3c(NC=O)cc(-c4cc(OC)c(OC)c(OC)c4)cn23)c1,-19.2,-10.7,-1.2,7.0,-53.8,-12.8
Cc1ccc(-c2cc(C(=O)NCCCN3CCOCC3)no2)cc1,56.3*,26.3,-4.0,18.5,18.0,20.8
N=c1c2c(n(Cc3ccc(F)cc3)c3c1CCC3)CCC2,15.6,35.5,-11.3,74.5*,35.6,50.1
O=c1c2ccccc2n(Cc2ccccc2)n1[C@@H](Cc1ccccc1)Cn1cc(-c2ccc(-c3ccccc3)cc2)nn1,-14.3,·,·,·,9.0,·
COC(=O)[C@H](C(C)C)N(CCc1cn(CC2CCCCC2)nn1)S(=O)(=O)c1ccccc1Br,11.7,·,·,·,9.1,·
CC(C)CNc1cccc2c1S(=O)(=O)N(Cc1cn(Cc3ccc(C(F)(F)F)cc3)nn1)Cc1ccccc1O2,7.8,·,·,·,4.0,·
c1ccc2c(c1)CCN(c1nc3cc4c(cc3s1)OCCO4)C2,57.5*,44.4,-0.7,36.8,60.6*,31.7
Cc1occc1-c1n[nH]c(=S)n1C,-26.2,-26.5,13.1*,1.3,-0.3,14.4
Cc1ccc(-n2c(SCC(=O)Nc3ccc4c(c3)OCCO4)nnc2-c2cnccn2)cc1,0.7,·,·,·,15.9,·
CC(C)(C)C(=O)/C(=C/c1ccc(Cl)cc1)n1cncn1,61.6*,50.3,-8.4,64.7,30.9,73.2*
O=S(=O)(Nc1cc(Sc2cccc3cccnc23)c(O)c2ccccc12)c1ccccc1,94.9*,·,1.4,·,21.7,·
COc1ccc(S(=O)(=O)NCc2ccc(C(=O)N3CCN(Cc4ccccc4)CC3)cc2)cc1,27.3,9.9,0.1,5.9,18.0,4.2
CCn1c(C)cc(C(=O)COC(=O)c2ccccc2[N+](=O)[O-])c1C,·,93.2*,·,95.2*,·,93.0*
Oc1ccc(N=Nc2ccc3c(c2)OCCO3)c2ncccc12,56.8*,49.9,-5.2,14.8,27.7,43.7
CC(C)NS(=O)(=O)c1cccc2nsnc12,20.6,-4.8,13.7*,3.8,-6.7,15.0
CCOc1ccc(-n2c(SCC(=O)Nc3ccc(S(=O)(=O)Nc4cc(C)nc(C)n4)cc3)nnc2-c2ccc(OC)cc2)cc1,1.2,·,·,·,-4.5,·
C[C@H]1CCC/C=C/[C@@H]2C[C@H](O)C[C@H]2[C@H](O)[C@H](S(=O)c2ccc(O)cc2)CC(=O)O1 (stereo partly drawn),-29.5,2.3,-4.1,79.3*,50.6*,62.9*
Oc1cc(O)cc(-c2cc3ccc(O)cc3o2)c1,-8.2,-45.6,-5.0,-45.2,-6.8,-27.9
C[C@@H]1COc2cc(Br)ccc2S(=O)(=O)N1Cc1cn(CCC2OCCCO2)nn1,18.1,·,·,·,-4.2,·
CCc1ccc(NC(=O)C2CCCN(S(=O)(=O)c3ccc4c(c3)CC(C)N4C(C)=O)C2)cc1 (stereo not drawn),3.4,-3.6,1.8,11.1,5.8,-0.6
CCOc1ccc(C(=O)C(CCC(CN(C)C)C(=O)c2ccc(OCC)cc2)CN(C)C)cc1 (stereo not drawn),51.6,5.9,10.4,88.2*,25.6,41.0
Cc1ccc2nc(NC(=O)CCCC(=O)O)sc2c1,56.8*,25.6,-6.5,17.0,36.5,32.5
O=C(NC1=N[C@@]2(C=C3CCCCC3n3c(=O)n(-c4ccccc4)c(=O)n32)CN1Cc1ccccc1)c1ccccc1 (stereo partly drawn),-10.7,·,·,·,-13.9,·
SMILES,SRC2 inh,NCOA1 inh,GalR3 antagonist,NR5A2 inv ag,NR2F2 inh,NCOA3 inh
O=[N+]([O-])c1ccc(N2CCCC2)nc1N1CCCC1,19.5,-3.4,-5.3,48.1,7.8,13.6
Nc1ncc([N+](=O)[O-])c(N2CCCCCC2)n1,44.2,64.9*,-6.0,26.7,18.3,54.0
O=C1NC(=O)C2(CCc3ccccc32)N1 (stereo not drawn),14.7,-2.8,-3.7,1.6,2.3,13.8
CCCN(CCC)c1ncnc2nc[nH]c12,36.6,59.0,4.9,27.1,25.2,65.3*
CNc1cccnc1C=NNC(N)=S,34.1,79.8*,1.6,49.4,-10.6,80.4*
O=C1C=CC2(O[C@H](c3ccccc3)[C@@H](c3ccccc3)O2)[C@H](Sc2ccccc2O)C1,37.5,-131.2,15.7*,30.9,86.6*,-78.9
CN(Cc1cnc2nc(N)nc(N)c2n1)c1ccc(C(=O)NC(CCC(=O)O)C(=O)O)cc1 (stereo not drawn),4.4,78.3*,1.2,79.3*,-5.5,83.2*
CN1C/C(=C/c2ccncc2)C(=O)/C(=C/c2ccncc2)C1,-5.9,9.2,-5.0,1.2,-9.5,6.2
COc1cccc2c1C(=O)c1c(O)c3c(c(O)c1C2=O)C[C@@](O)(C(=O)CO)C[C@@H]3O[C@H]1C[C@H](N)[C@H](O)[C@H](C)O1,-269.8,-38.1,-5.8,98.2*,-7.9,55.1
CC1=C2NC(N)=[N+](Cc3ccc4c(c3)OCO4)CC2NOC1 (stereo not drawn),·,·,·,·,-21.8,·
Cc1nc2cc(-c3ccc(Cl)cc3)nn2c(C)c1CCC(=O)NC(C)c1ccc2c(c1)OCCO2 (stereo not drawn),73.0*,16.5,3.3,2.2,26.4,12.9
Cc1ccc(NC(=O)Cn2nnc(-c3ccncc3)n2)cc1C,3.4,·,·,·,1.2,·
C[C@H](O)[C@@H]1CN2CCc3ccc(N4CCOCC4)cc3[C@@H]2C[C@@H]1N(C)C(=S)NCCc1ccccc1,3.1,·,·,·,15.6,·
S=c1[nH]nc(-c2n[nH]c3c2CCC3)n1N=Cc1cccs1,7.3,·,·,·,5.8,·
O=C(Nc1sc2c(c1C(=O)NCCCO)CCCC2)c1ccccc1,-26.8,85.5*,-6.8,10.8,-11.8,5.9
Cc1ccc(C)c(C(=O)CN2C(=O)c3ccccc3S2(=O)=O)c1,-18.8,-40.0,1.1,-30.5,-14.1,-67.0
COC(=O)[C@]12C[C@H](CC(=O)N3CCSCC3)C(=O)N(Cc3cccc4ccccc34)C1=C[C@H](COCc1ccccc1)O[C@@H]2C,22.3,·,·,·,5.5,·
CN(C)c1ccc(Sc2ccc3nc(N)nc(N)c3c2)cc1,11.2,31.5,0.6,74.2*,25.5,13.1
CS/C(=C\[N+](=O)[O-])Nc1ccc(OC(F)(F)F)cc1,22.3,20.8,-1.7,79.7*,1.9,24.4
Cc1cc([N+](=O)[O-])nn1CCCC(=O)Nc1ccc(Cl)cc1Cl,-11.2,62.1*,-4.4,1.4,18.0,8.9
O=C1N(CCCO)CCC12CCCCC2,-7.2,·,·,·,13.1,·
COc1ccc(N(C(=O)c2ccco2)C(C(=O)NC2CCCCC2)c2cccs2)cc1OC (stereo not drawn),0.0,-9.7,-1.7,9.0,-2.8,11.8
OCC1OC(n2cnc3c(NCc4ccco4)ncnc32)C(O)C1O (stereo not drawn),-11.2,51.1,86.3*,56.8,-5.3,63.1*
COc1ccc2c(n1)Sc1nc3ccccc3nc1N2,64.7*,-105.1,-9.4,-147.2,28.7,-96.2
CCOC(=O)CCCNC(=O)O[C@@H]1CC[C@@]23CCCN2C(=O)CCC[C@H]3C1,·,·,·,·,-6.0,·
